Assay outcomes deposited in PubChem by several laboratories.
A3G deaminase – APOBEC3G DNA deaminase inhibitors, primary screen, biochemical, fluorescence, single-stranded DNA substrate, uHTS | DNA dC->dU-editing enzyme APOBEC-3G (Homo sapiens), Q9HC16 | recombinant A3G, ssDNA deamination FAM/TAMRA fluorescence | inhibition, % at 20 µM | 330,000 compounds, 0.28% hits;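 active = inhibition of at least 40% at 20 µM, with no more than 30% in the related APOBEC3A deaminase screen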
ALR H2O2 inh – inhibitors of human ALR sulfhydryl oxidase, primary screen, biochemical, H2O2 detection, HRP-luminol luminescence, single point | FAD-linked sulfhydryl oxidase ALR (Homo sapiens), P55789 | purified ALR, DTT oxidation | inhibition, % (no concentration beside the values) | 290,000 compounds, 3.8% hits | AID 485317, 2010;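 active = mean replicate inhibition above about 79%, with every replicate also reaching it, limit read from the data; inconclusive = only one of the two criteria met; inactive = mean below limit and not every replicate reaching it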
aDG glyco up – activators of alpha-DG glycosylation, primary screen, uHTS, Pro5-aDG cells, AlphaScreen. alpha-DG glycosylation AlphaScreen (IIH6); 0% Pro5, 100% B10-LARGE cell signal. activation, % at 10 µM. 360,000 compounds, 0.22% hits;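 active = activation of at least 8% versus controls, or a plate z-score of at least 8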;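 note: Pro5 are CHO cells carrying HIG-tagged alpha-DG that lacks glycosylation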
rCAG binder – binders of r(CAG) RNA repeats, primary screen, biochemical, fluorescence; 370,000 compounds, 1.3% hits; r(CAG) RNA repeat, TO-PRO-1 dye displacement fluorescence; inhibition, % at 3 µM; AID 651821, 2012;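 active = inhibition above the plate cutoff, the mean of all test compounds on that plate plus 3 SD, cut at about 35% in these data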;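 note: higher means more dye released from RNA so lower well fluorescence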
PHOSPHO1 block – PubChem AID 1565. Phosphoethanolamine/phosphocholine phosphatase (Homo sapiens), Q8TCT1. recombinant PHOSPHO1, absorbance phosphatase assay. inhibition, % at 13.3 µM. 290,000 compounds, 1.1% hits; in the data active = inhibition above about 60%
Target sequence (Q8TCT1 whole entry, looked up): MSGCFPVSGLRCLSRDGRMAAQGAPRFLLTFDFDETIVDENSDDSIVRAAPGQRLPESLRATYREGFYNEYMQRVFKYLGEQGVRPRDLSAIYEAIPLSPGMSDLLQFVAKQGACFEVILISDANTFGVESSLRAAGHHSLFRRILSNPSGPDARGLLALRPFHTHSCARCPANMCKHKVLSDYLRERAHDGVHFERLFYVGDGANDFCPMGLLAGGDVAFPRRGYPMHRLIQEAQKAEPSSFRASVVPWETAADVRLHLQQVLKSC
APOBEC3A inh – APOBEC3A ssDNA deaminase inhibitors, primary screen, selectivity assay for APOBEC3G inhibitor project, biochemical, FAM/TAMRA oligo cleavage fluorescence; DNA dC->dU-editing enzyme APOBEC-3A (Homo sapiens), P31941; recombinant A3A, FAM/TAMRA ssDNA deamination fluorescence; inhibition, % at 20 µM; 330,000 compounds, 0.41% hits;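 active = at least 40% inhibition at 20 µM here, with at most 30% in a related deaminase screen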
Target sequence (P31941 whole entry, looked up): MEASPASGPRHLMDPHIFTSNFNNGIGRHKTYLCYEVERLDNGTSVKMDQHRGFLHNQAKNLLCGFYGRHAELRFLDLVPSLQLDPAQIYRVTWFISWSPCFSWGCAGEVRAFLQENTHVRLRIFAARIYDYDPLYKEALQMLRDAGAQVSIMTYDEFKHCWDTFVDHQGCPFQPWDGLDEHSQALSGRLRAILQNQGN
APOBEC3G confirm – APOBEC3G deaminase inhibitor retest, confirmation, biochemical, fluorescence, single-stranded DNA substrate, single concentration; shares compounds with A3G deaminase; recombinant A3G ssDNA deaminase, UDG/FAM-TAMRA fluorescence; inhibition, % at 20 µM; 890 compounds, 72% hits;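 active = inhibition reaching a set limit in any replicate at 20 µM, the limit being 80% of the first screen's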
UDG A3G counter – E. coli UDG inhibitors, confirmation, counter-screen for APOBEC3G inhibitor project, biochemical, single concentration, fluorescence, FAM/TAMRA oligo | shares compounds with A3G deaminase | UDG counterscreen | inhibition, % at 20 µM | 710 tested, under 10 active | AID 504715, 2011;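 active = compounds giving 40% or more inhibition at 20 µM in any one of the three replicates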;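 note: inhibitors lower the FAM signal released by uracil excision and alkaline cleavage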
Numbers stand for hits; - = inactive; ? = inconclusive; . = no result shown. Rows were chosen to be rich in hits. Some 5.4% of all compounds tested hit in one or more screens of this group.

SMILES | A3G deaminase | ALR H2O2 inh | aDG glyco up | rCAG binder | PHOSPHO1 block | APOBEC3A inh | APOBEC3G confirm | UDG A3G counter
C=CCc1cc(C(=O)N2CCCCC2)ccc1O | - | - | - | - | - | - | . | .
C=C(C)C(=O)Nc1cccc(C2=NOC3(C2)C[C@@H](C(N)=O)N(C(=O)/C(C)=C/C)C3)c1 (some centres not stated) | 86.2 | - | - | - | - | - | 94.6 | .
CCS(=O)(=O)Nc1ccc2c(c1)C(=O)N(C)[C@@H]1CC[C@H](CC(=O)OC)O[C@H]1CO2 | . | . | . | - | . | . | . | .
COc1ccc(-n2c(COc3ccc(Cl)cc3)nnc2SCC(=O)Nc2ccc(Oc3ccccc3)cc2)cc1 | . | . | . | - | . | . | . | .
Cc1cc(C(F)(F)F)nn1CC(=O)NNC(=S)NCC(C)C | - | - | - | - | - | - | . | .
CCC1=NNc2cccc3c(OC)ccc1c23 | 60.1 | - | . | . | - | - | 73.1 | .
Oc1ccc(/C=N/n2c(COc3ccccc3)n[nH]c2=S)cc1O | 43 | 100 | - | - | - | - | 77 | -
CCS(=O)(=O)c1ccc2oc(Nc3ccc(C(C)C)cc3)nc2c1 | 67.9 | - | - | - | 82.4 | - | 77.8 | -
C=C(C)C(=O)Nc1cccc(C2=NOC3(C2)C[C@H](C(N)=O)N(C(=O)CC)C3)c1 (some centres not stated) | 87.7 | - | - | . | - | - | 92.2 | .
CCCC(=O)Nc1c(C(=O)OCC)[nH]c2ccccc12 | - | - | - | - | - | - | . | .
Cn1c(-c2sccc2OCc2ccccc2)n[nH]c1=S | 45.3 | 96.8 | - | - | 99.1 | - | 78.2 | -
COc1ccc(C2C(C(=O)Nc3ccc(F)cc3)CCC(=O)N2c2ccc(OC)cc2)cc1 (configuration not stated) | . | . | . | - | . | . | . | .
C=C(C)C(=O)Nc1cccc(C2=NOC3(C2)C[C@H](C(N)=O)N(C(=O)CC#N)C3)c1 (some centres not stated) | 74.2 | - | . | . | - | - | 73.2 | .
N#C/C(=C(/O)COc1ccc(Cl)cc1)c1nc2ccccc2s1 | 57.4 | - | - | - | - | - | - | -
C=C(C)C(=O)Nc1cccc(C2=NOC3(C2)C[C@H](C(N)=O)N(C(=O)c2ccccc2C(=O)c2ccccc2)C3)c1 (some centres not stated) | 82.9 | . | - | - | - | - | 87.7 | -
CCCn1c(NC(=O)c2ccccc2)nc(Cc2ccccc2)c1-c1ccc(OC)cc1 | . | . | . | - | . | . | . | .
CCOc1ccc(Nc2nc3cc(S(=O)(=O)N(CC)CC)ccc3o2)cc1 | 49.5 | - | - | . | - | - | 61.5 | -
COC(=O)[C@]1(C)N[C@H](CN(C)C(=O)COc2ccccc2)[C@@H]2C(=O)N(C)C(=O)[C@@H]21 | 74 | . | - | - | . | - | - | .
CCCSc1nc2c(c(=O)[nH]c(=O)n2C)n1CC(O)COc1ccccc1 (configuration not stated) | - | - | - | - | - | - | . | .
CNC(=O)c1ccc(-c2nc(-c3ccccc3)cs2)cc1 | - | - | - | - | - | - | . | .
Cc1nc(-c2ccccc2)sc1-c1n[nH]c(=S)n1C | 43.2 | 92.0 | - | - | - | - | 76.1 | -
N#C/C(=C\c1cccc([N+](=O)[O-])c1)C(=O)NCc1ccc(Cl)cc1 | . | . | - | - | - | . | . | .
Cc1cc(C)c(Nc2n[nH]c(=S)s2)cc1C | . | . | - | - | . | . | . | .
COc1ccccc1Cc1c(C(C)(C)C)nc2c(C)cc(Br)cn12 | . | . | . | - | . | . | . | .
Cc1ccc(N2CSC3=C(C#N)C(c4cccs4)CC(=O)N3C2)cc1 (configuration not stated) | 45 | - | - | - | - | - | 59 | -
SMILES | A3G deaminase | ALR H2O2 inh | aDG glyco up | rCAG binder | PHOSPHO1 block | APOBEC3A inh | APOBEC3G confirm | UDG A3G counter
CS(=O)(=O)c1ccc(C(=O)OCC(=O)Nc2cccnc2Cl)cc1[N+](=O)[O-] | - | - | - | . | . | - | . | .
COc1ccc(-n2c(SCC(=O)Nc3nccs3)nnc2-c2ccccc2)cc1 | - | - | - | - | - | - | . | .
CCOC(=O)c1cc(OC(=O)Cc2ccc(OC)c(S(=O)(=O)N3CCOCC3)c2)cc(C(=O)OCC)c1 | . | . | - | - | . | . | . | .
O=[N+]([O-])c1ccc(OCCCN2CCC(C(O)(c3ccccc3)c3ccccc3)CC2)c(Cl)c1 | . | . | . | - | . | . | . | .
COC(=O)C1CN(Cc2cn(CCOC(C)=O)nn2)CCS(=O)(=O)N1Cc1ccc(F)cc1 (configuration not stated) | . | . | . | - | . | . | . | .
COc1cccc(NC(=O)C2(C)CCN2CCc2ccccc2)c1 (configuration not stated) | . | . | - | - | . | . | . | .
Cc1nn(C(=O)N2CCOCC2)c(C)c1C | 62 | - | - | - | - | - | - | .
S=c1[nH]nc(COc2ccccc2)n1/N=C/c1cccnc1 | 56 | - | - | - | - | - | 77 | -
O=C(O)c1cccc(S(=O)(=O)NCC(=O)N2CCN(c3ccccn3)CC2)c1 | . | . | . | - | . | . | . | .
O=C(CCN1C(=O)/C(=C/c2ccc(Cl)cc2)SC1=S)Nc1ccc(C(=O)O)cc1 | 40.1 | - | - | - | . | - | - | -
C=CCNC(=S)NNC(=O)c1ccc(OCC)cc1 | - | - | - | - | - | - | . | .
C[C@@H]1/C=C/CC(=O)N[C@H](c2ccc3ccccc3c2)[C@H](C)/C=C/CC(=O)N[C@@H]1c1ccc2ccccc2c1 | . | . | . | - | . | . | . | .
O=[N+]([O-])c1cccc(/C=N/n2c(COc3ccccc3)n[nH]c2=S)c1 | 59 | . | - | - | - | - | 73 | -
Cc1ccc(N2C(=O)[C@@H]3C(c4cccnc4)=NO[C@@H]3C2=O)cc1 | 57 | - | - | - | - | - | - | -
COc1cc(-c2n[nH]c(=S)n2-c2ccc(C)cc2)cc(OC)c1OC | 43.0 | - | - | - | - | - | 68.0 | -
CC1CCC2(CC1)NC(=S)N(C(C)(C)C)N2 (configuration not stated) | 51.1 | - | - | - | - | - | 23.7 | -
CC(O)(c1cccnc1)c1nc(-c2cccc(C#N)c2)cs1 (configuration not stated) | . | . | - | - | . | . | . | .
